{
  "source": "PubChem BioAssay (NCI)",
  "note": "About 83,000 compounds went through this panel and 20% of them were active in at least one assay; those are over-represented in the sample as a whole.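 Step 1: grow cells in 96-well plates. Step 2: add test compound at a single concentration. Step 3: incubate 48 h. Step 4: record percent growth.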 Values without a mark were called inactive. The calls were made as follows: active = growth percent below 10; inactive = the rest.",
  "data": [
    {"test_system": "MDA-MB-468 breast", "assay": "NCI-60 one-dose screen, 48 h (100 = growth as untreated, 0 = no growth, -100 = all killed)", "conditions": "10 µM unless noted", "values": [
      {"smiles": "COc1cc(Cn2cc(F)c(=O)[nH]c2=O)cc(OC)c1", "growth": "106% [50 µM]"},
      {"smiles": "Cc1ccc2oc(=O)cc(-c3nc4ccc([N+](=O)[O-])cc4[nH]3)c2c1", "growth": "29%"},
      {"smiles": "O=c1c2ccccc2n2cnc3ccc(Cl)c1c32", "growth": "79.1%"},
      {"smiles": "OB(O)c1cccc(-c2nc3ccc4[nH]ncc4c3c3c2CCCC3)c1F", "growth": "55.3%"}
    ]}
  ]
}
